# MCF10A rereplic = A quantitative high throughput screen for small molecules that induce DNA re-replication in MCF 10a normal breast cells; Potency, µM (series often up to 46.1 µM), hits mostly activators; MCF 10A DNA re-replication, Hoechst nuclear intensity, 48 h; 350,000 compounds, 2.9% hits; further: nearly all actives have a fitted effect of over 50% in size
# SW480 rereplic = A quantitative high throughput screen for small molecules that induce DNA re-replication in SW480 colon adenocarcinoma cells. SW480 DNA re-replication, Hoechst DNA content imaging, 48 h. Potency, µM (top dose mostly 46.1 µM), most hits filed as activators. 340,000 compounds, 1.8% hits; further: nearly all actives have a fitted effect of over 55% in size
#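 Cells (250 per well) received 23 nL compound or DMSO by pin tool and were kept 48 hr at 37 C, 5% CO2. Nuclei were then stained with Hoechst for 40 min and scanned for DNA content.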
# VP16 counter = VP16 counterscreen qHTS for inhibitors of ROR gamma transcriptional activity | AID 2546, 2010 | 310,000 compounds, 3.5% hits | Drosophila S2 Gal4-VP16 UAS-luciferase, luminescence, 20 h | Potency, µM (titrated, usually from 53.6 µM), hits mostly inhibitors;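 further: Gal4-VP16 expression switched on by copper sulfate through the metallothionein promoter; nearly all actives have a fitted effect of over 50% in size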
# RORgamma inh = qHTS for inhibitors of ROR gamma transcriptional activity; Drosophila S2 Gal4-RORgamma UAS-luciferase reporter, 20 h; 310,000 compounds, 5.4% hits; Potency, µM (doses to about 53.6 µM), hits mostly inhibitors; AID 2551, 2010; Nuclear receptor ROR-gamma (Mus musculus), P51450; further: nearly all actives have a fitted effect of over 60% in size
# Target sequence (P51450 whole entry, looked up, the tested form may be a part): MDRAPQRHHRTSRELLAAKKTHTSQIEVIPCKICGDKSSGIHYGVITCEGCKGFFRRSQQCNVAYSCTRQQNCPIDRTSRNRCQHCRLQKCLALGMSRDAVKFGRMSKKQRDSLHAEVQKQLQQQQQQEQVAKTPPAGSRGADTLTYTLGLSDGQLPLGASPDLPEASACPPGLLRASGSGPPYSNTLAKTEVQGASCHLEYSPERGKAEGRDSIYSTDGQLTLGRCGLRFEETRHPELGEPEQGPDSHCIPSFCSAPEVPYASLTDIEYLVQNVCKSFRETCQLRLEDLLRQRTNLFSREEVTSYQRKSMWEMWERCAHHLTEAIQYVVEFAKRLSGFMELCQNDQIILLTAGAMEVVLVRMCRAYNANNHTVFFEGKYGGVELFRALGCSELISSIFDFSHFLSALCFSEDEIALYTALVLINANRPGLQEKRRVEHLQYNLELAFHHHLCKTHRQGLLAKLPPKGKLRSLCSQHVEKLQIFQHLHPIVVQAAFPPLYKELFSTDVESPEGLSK
#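 Using a luciferase readout, inhibitors were identified by reduced reporter activity in Drosophila cells coexpressing a copper-inducible Gal4–ROR gamma fusion and UAS-driven Photinus luciferase, incubated 20 hr after 700 uM copper sulfate.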
# IL1B secr inh = qHTS for Inhibitors of Inflammasome Signaling: IL-1-beta AlphaLISA Primary Screen; THP-1 LPS/ATP IL-1B secretion, AlphaLISA, 16 h; stronger effect = lower value; activity change, % at 57.5 µM; 360,000 compounds, 4.7% hits; in the data active means activity change below about -50%; inconclusive means mostly about -30% to -49%
#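 THP-1 cells pretreated 1 hr with compounds (up to 57.5 uM final), then stimulated with LPS (250 ng/mL final) plus ATP (1.25 mM final); secreted IL-1B measured by AlphaLISA after 16 hr, decreased signal indicating inhibition.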
# Hits are given with their value; . = inactive; ? = inconclusive; / = no result given; [ ] = remark or other dose. In the library only some 11% were active in any assay of this set; here they are far more common. Unless noted, the call rests on the fitted dose curve; in most records, active means well fitted curve in the direction sought with a large enough effect; inconclusive means small, poorly fitted or top-dose-only effect, or another doubt; inactive means no such curve, though single readings can be large; an effect the other way counts as inactive or inconclusive.
SMILES,MCF10A rereplic,SW480 rereplic,VP16 counter,RORgamma inh,IL1B secr inh
c1ccc(-c2ccc(OCCN3CCCC3)cc2)cc1,/,/,.,.,/
Cc1ccc(CCNC(=O)c2nn(C)c3c2CS(=O)(=O)c2ccccc2-3)cc1,.,?,.,.,.
COc1ccc(S(=O)(=O)N2CCN(C(=O)CCCN3C(=O)NC4(CCCC4)C3=O)CC2)cc1,?,?,/,/,.
O=C(Cc1ccccc1)NCCc1ccc(Cl)cc1Cl,.,.,.,.,.
COc1ccc(-n2nc3ccccc3n2)cc1,.,.,.,.,.
Cc1ccc(-c2nc(N/N=C/c3ccccc3[N+](=O)[O-])c3ccccc3n2)cc1,13µM,7.31µM,.,.,.
Cc1ccc(Oc2coc3cc(O)ccc3c2=O)cc1,.,.,.,.,.
Cc1ccc(C)c(N2CCN(c3ncccc3[N+](=O)[O-])CC2)c1,?,.,.,.,-51
N#Cc1ccc(C(=O)CSc2nnc(-c3ccc(C(F)(F)F)cn3)s2)cc1,.,3.3µM,.,.,.
COc1ccc(C(CNC(=O)c2ccc(-c3cccc(C(F)(F)F)c3)o2)N2CCOCC2)cc1 (centres undefined),?,.,/,/,.
CCC1(c2ccccc2)NC(=O)N(CC(=O)NNC(=O)c2ccoc2C)C1=O (centres undefined),.,.,/,/,.
CCNc1c(NC(=O)c2ccc3c(c2)OCO3)c(=O)oc2ccccc12,.,.,.,.,.
CSc1cccc(NC(=S)N2CCC(N(C)C3CCCCC3)CC2)c1,.,.,.,.,.
CCOC(=O)c1c(-c2ccc(C)cc2)csc1NC(=O)C1CCCO1 (centres undefined),13µM,.,.,.,.
CCOC(=O)C1=C(C)N(CCCC(=O)O)C(=O)NC1c1ccc(Cl)cc1 (centres undefined),.,.,.,.,.
CC1CCc2c(sc3nn[nH]c(=O)c23)C1 (centres undefined),.,.,.,.,.
CC(=O)c1ccc(OC(C)c2nc3ccccc3s2)cc1 (centres undefined),.,.,.,?,.
CC1=NN(C(=O)CCc2ccccc2)C(O)(c2ccncc2)C1 (centres undefined),.,?,?,1.78µM,.
CCOC(=O)c1ccc(NC(=S)NCCC2=CCCCC2)cc1,.,.,3.16µM,2.82µM,.
CCC(=O)Nc1cccc(-c2nc3ccc(C)cc3o2)c1,.,.,?,?,.
Cc1cc2ccccn2c1C(=O)c1ccc(Cl)cc1,.,.,15.8µM,?,.
COC(=O)/C(C#N)=C/c1c(N2CCN(c3ccc(OC)cc3)CC2)nc2c(C)cccn2c1=O,.,.,.,.,.
CCOC(=O)c1sc2nc(CC(=O)OC)nc(N3CCN(c4ccccn4)CC3)c2c1C,?,.,.,?,.
CC(=O)[C@H]1[C@H](C#N)CC2C3CC=C4C[C@@H](O)CCC4(C)C3CCC21C (some centres undefined),/,/,.,.,/
CCOc1ccc2nc(SC3CC(=O)N(c4ccc(OC)cc4)C3=O)sc2c1 (centres undefined),?,?,?,16µM,.
SMILES,MCF10A rereplic,SW480 rereplic,VP16 counter,RORgamma inh,IL1B secr inh
N=c1c2c(-c3ccccc3)c(-c3ccccc3)n(Cc3ccco3)c2ncn1CCCN1CCOCC1,?,?,?,?,-96.3
CC1CCC(NC(=O)CC(C)(C)Cc2nc3ccccc3c(=O)[nH]2)CC1 (centres undefined),.,.,.,?,-56.0
COc1ccccc1C1OC(c2cccc([N+](=O)[O-])c2)=NN1C(C)=O (centres undefined),.,.,.,.,.
Cc1cccn2c(=O)c(/C=C(\C#N)C(N)=O)c(N3CCN(Cc4ccc5c(c4)OCO5)CC3)nc12,.,.,.,.,-51
Cc1cc(C)nc(N/N=C/c2ccc3c(c2)OCCO3)n1,.,.,.,?,.
CN1CCc2c(OCC(=O)N3N=C(c4cccs4)CC3c3ccc(F)cc3)cccc2C1=O (centres undefined),.,.,.,.,-67
CC(C)Oc1ccc(S(=O)(=O)N2CCCCC2)cc1NC(=O)C1CSC2(C)CCC(=O)N12 (centres undefined),.,.,/,/,.
O=C(c1cnn2c(C(F)F)cc(-c3ccccc3)nc12)N1CCN(Cc2ccc3c(c2)OCO3)CC1,?,.,.,.,.
CN(C(=O)COC(=O)/C=C/c1ccccc1)C1CCS(=O)(=O)C1 (centres undefined),/,/,/,/,.
CCN1C(=O)CC(C(C)C)N(C2CCCC2)c2nc(Nc3ccc(C(=O)NC4CCN(C)CC4)cc3OC)ncc21 (centres undefined),?,.[9.22 µM],/,/,-74
CN(C)c1nc(N)c2ncc(=S)[nH]c2n1,29.1µM,?,.,.,-65.2
O=C(CSCCO)Nc1ccc(C2CCCCC2)cc1,.,.,5.6µM,.,.
N#Cc1ccc(NCCNCC(=O)N2N=CCC2C#N)nc1 (centres undefined),/,/,.,.,/
CC1Nc2ncnc(N3CCN(c4ccccc4)CC3)c2N(Cc2ccc(Br)cc2)C1=O (centres undefined),16µM,.,/,/,?
Cc1cc(Cl)cc(Cl)c1OCC(=O)NCc1ccco1,?,.,?,?,?
CCc1nnc(NC(=O)CN2CCN(Cc3cccc(Cl)c3)CC2)s1,.,.,?,2.5µM,.
O=C(NNS(=O)(=O)c1ccccc1[N+](=O)[O-])c1cccc(Br)c1,.,.,.,.,.
CC(C)Oc1ccc(CNC(=S)N/N=C/c2cccnc2)cc1,?,.,13µM,4µM,.
CC(/C=N/NC(=O)c1cc(-c2ccccc2)nc2ccccc12)=C\c1ccco1,?,8.2µM,.,.,.
Cc1csc(=O)n1CC(=O)OCC(=O)c1c(N)n(CC(C)C)c(=O)n(C)c1=O,?,6.5µM,/,/,.
Cc1cccc(NC(=O)COc2ccccc2C(=O)NC(C)c2ccccc2)c1 (centres undefined),?,.,.,.,.
CN1CCN(Cc2ccc(Sc3ccc(Cl)cc3)c([N+](=O)[O-])c2)CC1,.,.,.,.,-92
CC1CCN(c2nnc(-c3ccccc3)c3ccccc23)CC1,11.2µM,.,.,.,-99.3
CCOC(=O)N/N=C\c1ccc(C)s1,.,.,?,.,?
COc1cccc(CNCc2ccc(OC)c3ccccc23)c1OC,.,.,.,.,-84.1
SMILES,MCF10A rereplic,SW480 rereplic,VP16 counter,RORgamma inh,IL1B secr inh
COc1ccc(C(=O)C[C@@H]2OC3CCCCC3N2S(=O)(=O)c2ccc(C)cc2)cc1OC (some centres undefined),/,/,/,/,.
Cc1ccc(-c2cc(=O)c3cc(C)ccc3[nH]2)cc1,?,20.6µM,15.8µM,10µM,.
COc1ccc(CNCc2ccc(OC)c3ccccc23)cc1,.,.,.,.,-76.4
CC1=NN(c2ccccc2)C(=O)/C1=C/C=C/c1ccccc1,9.2µM,7.3µM,18µM,?,-129
O=C(Nc1cccc(F)c1)N1CCC2(CC1)CCN(C(=O)c1csnn1)CC2,/,/,.,.,/
Cc1ccc(-c2cc(C(=O)NC3=NCCS3)c3ccccc3n2)cc1C,.,.,11µM,10µM,.
